An excerpt weighted towards active compounds, which were near 12% of everything screened.
BAZ2B block = BAZ2B (human) inhibition; 360,000 tested, 4.4% active; AID 504333; Potency, µM (titrated, usually from 114 µM), inactives show at the highest dose activity change, negative = inhibition, hits mostly inhibitors; Q9UIF8; AlphaScreen BAZ2B-H3K14Ac peptide displacement; further: on the % scale 0 is the no-effect control and ±100 the full control effect; nearly all actives have a fitted effect of over 60% in size
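Inhibition is scored as reduced AlphaScreen emission. The BAZ2B/b-H3(5-23)K14Ac complex (50 nM each) in PBS pH 7.4, 0.01% Tween-20 meets compound (up to 110 uM) for 30 min at RT before bead addition.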
JMJD2A Tudor inh = blocks the human JMJD2A Tudor domain; O75164; AlphaScreen JMJD2A-Tudor / H3K4me3 peptide binding; Potency, µM (titrated, usually from 114 µM), inactives show top-dose activity change, negative = inhibition, usual class: inhibitors; 390,000 tested, 4.4% active; AID 504339; further: on the % scale 0 is the no-effect control and ±100 the full control effect; nearly all actives have a fitted effect of over 50% in size
G9a inh = blocks human histone lysine methyltransferase G9a | Q96KQ7 | G9a H3K9 monomethylation, AlphaScreen, 2 h | Potency, µM (doses to about 102 µM), without a hit: at the top dose activity, negative = inhibition, actives largely listed as inhibitors | 350,000 tested, 8.8% active | AID 504332; further: on the % scale 0 is the no-effect control and ±100 the full control effect; nearly all actives have a fitted effect of over 75% in size
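Signal arises when biotinylated H3K9 peptide, once monomethylated, bridges streptavidin donor and antibody-captured acceptor beads. Enzyme at 20 nM was preincubated 15 min with test compounds; peptide 500 nM and SAM 20 uM then reacted for 2 h.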
HP1b binding inh = blocks HP1-beta chromodomain binding to methylated histone tails | Potency, µM (highest dose often 114 µM), without a hit: top-dose activity change, negative = inhibition, usual class: inhibitors | P83916 | AID 540317 | AlphaScreen HP1-beta / biotin-H3K9me3 peptide binding | 390,000 tested, 0.56% active; further: nearly all actives have a fitted effect of over 70% in size
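HP1-beta protein (50 nM final) preincubated 30 min at room temperature with biotinylated H3(1-18)K9me3 peptide (50 nM) in PBS pH 7.4, 0.01% Tween-20, then compound added for 30 min. AlphaScreen streptavidin donor/nickel chelate acceptor beads (10 ug/mL final), 30 min dark, luminescence read.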
Sfp inh = inhibitors of Bacillus subtilis Sfp phosphopantetheinyl transferase. 310,000 tested, 3.5% active. Biochemical Sfp PPTase activity, qHTS. Q9F4F7. AID 1490. Potency, µM, inactives show largest response in the series, negative = inhibition, usual class: inhibitors;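 further: the enzyme is Sfp with the accession as filed and its product quenches rhodamine fluorescence; 0% = enzyme reaction without inhibitor and -100% = no enzyme wells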
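With Hepes-Na pH 7.6 buffer containing 10 mM MgCl2, Sfp (15 nM) modified BHQ-2-YbbR (12.5 uM) using rhodamine-CoA (5 uM). Two reads 30 minutes apart at 525/598 nm yielded each well's rate.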
Starred values were filed as active, the others as inactive; ? = inconclusive; nt = no result given; ! = repeats disagree; [ ] = dose if it differs, or a comment. The call rests on the fitted dose curve; in most records, active means well fitted curve in the direction sought with a large enough effect; inconclusive means small, poorly fitted or top-dose-only effect, or another doubt; inactive means no such curve, though single readings can be large; an effect the other way counts as inactive or inconclusive. Potency means the concentration at half of the fitted maximal effect.

SMILES | BAZ2B block | JMJD2A Tudor inh | G9a inh | HP1b binding inh | Sfp inh
COc1ccc(S(=O)(=O)NCC(c2ccc3c(c2)OCO3)N2CCN(C)CC2)cc1OC (centres undefined) | 8.7% | -15.1% | 50.1µM* | 7.2% | nt
O=C(Nc1ccc(F)cc1)C1COc2ccccc2O1 (centres undefined) | 3.4% | -5.3% | 39.8µM* | 39.6% | 3.9%
CSc1nc2sc3c(c2c(=O)n1-c1ccc(C)cc1)CCCC3 | -0.4% | -8.2% | -38.2%[59 µM] | 25.7% | nt
COc1cc(/C=C2\SC(=S)N(C(Cc3ccccc3)C(=O)O)C2=O)ccc1O (centres undefined) | 35.5µM* | -32.3% | nt | ? | ?
COC(=O)C(CC(=O)O)NCc1ccco1 (centres undefined) | ? | 20µM* | nt | 3.4% | ?
Cc1ccc(S(=O)(=O)Cc2ccc(C(=O)N3CCc4ccccc4C3)o2)cc1 | 50.1µM* | 56.2µM* | 50.1µM* | ? | -2.0%
COc1ccc(C[C@@H]2CN3C(=NC[C@@H]3Cc3ccc(O)cc3)N2C[C@H](C)NC(=O)CCC2CCCCC2)cc1 | -21.2% | ? | nt | -8.4% | 79.4µM*
Cc1ccc2c(c1)sc(C)[n+]2CCCS(=O)(=O)[O-] | -37.2% | -17.7% | ? | 55.2% | 1µM*
O=C(Nc1ccc2c(c1)OCO2)c1c[nH]c(=O)n(-c2ccc(F)cc2)c1=O | 35.5µM* | ? | 56.2µM* | -31.9% | -3.0%
CC(C)C(=O)Nc1ccc(NC(=O)c2ccccc2Cl)nc1 | -7.9% | 0.0% | -37.8%[12.7 µM] | 57.9% | -6.7%
O=C(CCS(=O)(=O)c1ccccc1)Nc1cccc(-c2nc3ccccc3s2)c1 | -2.3% | -10.3% | -5.6%[59 µM] | 26.1% | -0.9%
Cc1ccc(N=C2c3ccccc3C(=O)C2[N+](=O)[O-])cc1C (centres undefined) | -27.4% | -27.2% | 39.8µM* | 17.4% | 5.1%
CC1(C)CC(NC(=O)c2ccc(-c3ccc([N+](=O)[O-])cc3)o2)CC(C)(C)N1 | -33.1% | -31.7% | 44.7µM* | 15.5% | -22.8%
CCc1nnc(NC(=O)c2nc(S(=O)(=O)Cc3ccc(C)cc3)ncc2Cl)s1 | ? | 14.1µM*! | 44.7µM*! | -15.0%[57 µM] | -17.8%
CCN(CCNC(=O)CN(C)S(=O)(=O)c1cccc2nsnc12)c1ccccc1 | ? | ? | 39.8µM* | -1.5% | -13.1%
Cc1ccc(C)c(S(=O)(=O)NCC(c2ccc3c(c2)OCO3)N2CCOCC2)c1 (centres undefined) | 12.2% | -16.9% | -0.3% | 14.0% | nt
CC(C)C[C@H](NC(=O)OC(C)(C)C)C(=O)NCC1CCC(C(=O)N[C@@H](Cc2ccccc2)C(=O)O)CC1 (some centres undefined) | -1.9% | -9.1% | 5.3% | 34.7% | 1.5%
COc1cc2nc(N(C)C)nc(N)c2cc1OC | -17.2% | -18.2% | 44.7µM* | 14.8% | 7.6%
CC(C)Sc1nc2ccccc2c(=O)[nH]1 | 2.9% | 21.1% | 5.7% | 38.5% | 24.6%
Cc1ccc(NC(=O)Nc2nnc(N3CCCC3)s2)cc1 | -3.3% | -6.0% | ? | 47.4% | nt
CCS(=O)(=O)c1ccc2oc(Nc3ccc(C(C)C)cc3)nc2c1 | -35.3% | ? | 1.78µM* | 15.8µM* | 17.8µM*
CC(=O)c1ccc(N2CCN(S(=O)(=O)c3cccc(S(=O)(=O)N4CCOCC4)c3)CC2)cc1 | ? | 3.8%[11.4 µM] | -34.2% | -10.1% | -5.4%
CCS(=O)(=O)N1CCN(c2nc(-c3ccccc3)cs2)CC1 | -13.7% | -34.6% | 12.6µM* | -8.9% | ?
Cc1ccc(NC(=O)CN(C)C2CCCCC2)cc1Br | 50.1µM* | 17.8µM* | 25.3%[0.501 µM] | ? | 56.2µM*
Cc1ccc(S(=O)(=O)c2nc(-c3ccc(F)cc3)oc2N2CCN(c3ccccc3)CC2)cc1 | ? | ? | ? | 19.1% | nt
C=CCN1C=CC(=CC=C(C#N)C#N)C=C1 | -37.2% | -11.8% | ? | 11.2% | 2.6%
CC(=O)Nc1ccc(NC(=O)CSc2ccc(-c3ccc4c(c3)OCO4)nn2)cc1 | 2.6% | -25.7% | 7.94µM* | 17.3% | -20.8%
COc1cccc(NC(=O)CSc2nnc(NC(=O)NC3CCCCC3)s2)c1 | -24.1% | -33.1% | -12.1%[59 µM] | -4.8% | nt
CCCCC(=O)Nc1nnc(S(=O)(=O)N(CC)c2cc(C)cc(C)c2)s1 | -12.2% | -15.1% | -19.2%[59 µM] | 34.3% | nt
CCOC(CNC(=O)c1cccn2c(=O)c3c(C)c(C)sc3nc12)OCC | -4.5% | 38.5% | -33.4%[2.33 µM] | 106.5% | -17.1%

Screens as filed in PubChem BioAssay.
